Bioassay records deposited in PubChem by National Center for Advancing Translational Sciences (NCATS).
Sfp inh – inhibitors of Bacillus subtilis Sfp phosphopantetheinyl transferase; Biochemical Sfp PPTase activity, qHTS; Potency, µM, most hits filed as inhibitors; actives 3.5% (n = 310,000); AID 1490;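 also: the enzyme is Sfp with the accession as filed and its product quenches rhodamine fluorescence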
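Compounds were incubated with enzyme (final 15 nM) for 15 min at room temperature before substrate addition started the reaction. Fluorescence at 525 nm excitation, 598 nm emission was recorded immediately and after 30 minutes.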
BAZ2B block – blocks human BAZ2B; actives 4.4% (n = 360,000); Q9UIF8; Potency, µM (titrated, usually from 114 µM), most hits filed as inhibitors; AlphaScreen BAZ2B-H3K14Ac peptide displacement; also: nearly all actives have a fitted effect of over 60% in size
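AlphaScreen displacement of biotin-H3(5-23)K14Ac peptide (50 nM final) from BAZ2B (50 nM final) in PBS pH 7.4, 0.01% Tween-20; complex preformed 30 min RT, then compounds (top 110 uM) 30 min RT, beads 20 min dark.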
JMJD2A Tudor inh – blocks the human JMJD2A Tudor domain. Potency, µM (doses to about 114 µM), most hits filed as inhibitors. AlphaScreen JMJD2A-Tudor / H3K4me3 peptide binding. actives 4.4% (n = 390,000). AID 504339. O75164; also: nearly all actives have a fitted effect of over 50% in size
HP1b binding inh – HP1-beta chromodomain-methylated histone interaction inhibition; AlphaScreen HP1-beta / biotin-H3K9me3 peptide binding; Potency, µM (titrated, usually from 114 µM), hits mostly inhibitors; actives 0.56% (n = 390,000); AID 540317; also: nearly all actives have a fitted effect of over 70% in size
Target sequence (P83916 whole entry, looked up): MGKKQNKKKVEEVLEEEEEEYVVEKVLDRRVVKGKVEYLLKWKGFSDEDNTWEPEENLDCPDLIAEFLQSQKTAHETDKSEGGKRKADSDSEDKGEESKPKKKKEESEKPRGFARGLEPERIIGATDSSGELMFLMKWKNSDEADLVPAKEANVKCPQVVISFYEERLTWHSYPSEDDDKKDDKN
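HP1-beta protein (50 nM final) preincubated 30 min at room temperature with biotinylated H3(1-18)K9me3 peptide (50 nM) in PBS pH 7.4, 0.01% Tween-20, then compound added for 30 min. AlphaScreen streptavidin donor/nickel chelate acceptor beads (10 ug/mL final), 30 min dark, luminescence read.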
G9a block – blocks human histone lysine methyltransferase G9a. Potency, µM (highest dose often 102 µM), hits mostly inhibitors. actives 8.8% (n = 350,000). AID 504332. G9a H3K9 monomethylation, AlphaScreen, 2 h; also: nearly all actives have a fitted effect of over 75% in size
Target sequence (Q96KQ7 913-1193 limits assumed): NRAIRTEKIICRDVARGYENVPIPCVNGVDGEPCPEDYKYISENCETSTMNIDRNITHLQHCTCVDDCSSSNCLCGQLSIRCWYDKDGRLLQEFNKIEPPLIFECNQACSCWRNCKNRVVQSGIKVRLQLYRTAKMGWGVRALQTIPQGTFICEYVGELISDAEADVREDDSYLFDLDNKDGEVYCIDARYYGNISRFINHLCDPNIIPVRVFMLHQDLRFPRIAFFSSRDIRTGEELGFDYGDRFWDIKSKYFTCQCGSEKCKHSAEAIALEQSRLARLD
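Chemiluminescent proximity detection of H3K9 monomethylation, read after 10 min bead incubation in the dark. Reaction: 20 nM G9a, 500 nM biotin-H3K9 peptide, 20 uM SAM cofactor, 2 h, room temperature, following 15 min enzyme-compound preincubation.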
L3MBTL1 inh – inhibitors of human L3MBTL1 | Q9Y468 | AID 485360 | AlphaScreen L3MBTL1–H3K9me1 peptide binding | Potency, µM (series often up to 57.1 µM), actives largely listed as inhibitors | actives 0.66% (n = 230,000); also: nearly all actives have a fitted effect of over 60% in size
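L3MBTL1 (50 nM) pre-complexed 30 min with biotinylated H3(1-15)K9me1 peptide (75 nM), then compounds added for 30 min at room temperature; AlphaScreen streptavidin donor/nickel chelate acceptor beads (10 ug/mL final) read after 30 min dark incubation.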
A number is an active result; n = inactive; u = inconclusive; x = no result shown; ! = not confirmed by another sample; [ ] = dose if it differs, or a comment. Most compounds without a hit are left out; they make up all but 12% or so of the library. Calls follow the shape of the dose curve; as a rule, active = well fitted curve in the direction sought with a large enough effect; inconclusive = small, poorly fitted or top-dose-only effect, or another doubt; inactive = no such curve, though single readings can be large; an effect the other way counts as inactive or inconclusive.

SMILES	Sfp inh	BAZ2B block	JMJD2A Tudor inh	HP1b binding inh	G9a block	L3MBTL1 inh
Cn1cccc1/C=N/NC(=O)c1ccncc1	n	n	n	n	n	n
O=C1/C(=C/c2ccc(O)c([N+](=O)[O-])c2)SC(=S)N1Cc1ccccc1	n	u	3.98µM	u	3.55µM	n
CC(C)c1ccc(C2C3=C(CC(C)(C)CC3=O)NC3=C2C(=O)c2ccccc23)cc1 (stereo not drawn)	n	u	u	n	u	n
CCOC(=O)C1CCN(c2cc3c(cc2NC(=O)c2ccc(Cl)cc2)n(C)c(=O)n3C)CC1	x	u	n	n	n	x
CCc1ccccc1Nc1nc2ccccc2n2cnnc12	x	n	n	n	n	x
NC(=O)c1ccsc1N	20µM	n	x	x	n[0.501 µM]	n
CCc1ccc(NC(=O)Cn2c(=O)n(CCCCC(=O)NCCc3ccccc3)c(=O)c3ccccc32)cc1	x	n	n	n	n	x
COc1ccc(NC(=O)c2c(Nc3ccccc3)sc(C(=O)c3ccc(F)cc3)c2N)cc1	n	u	45µM	n	u	x
Cc1ccc(Cn2ccnc2SCC(=O)Nc2nnc(C)s2)cc1	x	n	n	n	n	x
Cc1cc(C)nc(SCC(=O)NNC(=O)c2cccs2)n1	n	n	n	u	56.2µM	n
CSCC[C@H](NC(=O)[C@H](CC(C)C)N1CCC(NC(=O)[C@@H](NC(=O)[C@H](Cc2ccccc2)NC(=O)[C@H](CO)NC(=O)[C@H](CC(=O)O)NC(=O)[C@@H](N)CCCCN)C(C)C)C1=O)C(N)=O (stereo partly drawn)	n	x	x	x	x	x
CC(=O)N1c2ccc(S(=O)(=O)N(C)CC(=O)N(Cc3ccccc3)C(C)C)cc2CC1C (stereo not drawn)	x	u	n	n	n	x
COc1cc(NC(=O)c2ccnc(N)c2)cc(C(=O)Nc2cccc(C(F)(F)F)c2)c1	n	50.1µM	u	n	n[12.7 µM]	x
O=C(COc1coc(CN2CCCc3ccccc32)cc1=O)Nc1ccc([N+](=O)[O-])cc1	x	n	n	n	11.2µM	n
COc1ccccc1N1CCN(/N=C/c2ccc(OC)c(OC)c2OC)CC1	n	32µM	u	n	35µM	n
CCOc1ccc(NC(=O)Nc2cccs2)cc1	56µM	n	n	n	u	x
C=CCN1CCN(c2nc3ccccc3nc2C#N)CC1	56µM!	x	x	x	n	x
C=C(C)CC(Nc1ccc(OC)cc1)c1ccco1 (stereo not drawn)	n	50.1µM	n	n	u	n
O=C(C1CCN(C2CCN(C/C=C/c3ccccc3)CC2)CC1)N1CCOCC1	n	n	n	n	n	n
COCc1cc(C)nc2c1C(=O)NC(c1ccc(Br)cc1)N2Cc1ccccc1 (stereo not drawn)	x	n	n	n	n	x
Cc1ccccc1Nc1nc(CSc2nnc(-c3ccoc3C)n2C)cs1	20µM	u	n	n	39.8µM	n
CCOC(=O)/C(N=Nc1c(C)n(C)n(-c2ccccc2)c1=O)=C(\C)O	n	n	n	n	n	n
C[C@@H]1O[C@@H](O[C@H]2[C@H](Oc3cc(O)c4c(c3)O[C@H](c3ccc(O)cc3)CC4=O)O[C@H](CO)[C@@H](O)[C@@H]2O)[C@H](O)[C@H](O)[C@H]1O	n	n	n	n	45µM	n
CCOC(=O)c1ccccc1NC(=O)CSc1ccc(-c2sc(-c3ccccc3)nc2C)nn1	x	n	n	n	n	x
CSc1cccc(NC(=O)C2C3C=CC4(O3)C2C(=O)N(CCN2CCOCC2)C4C(=O)NC2CCCCC2)c1 (stereo not drawn)	n	n	n	n	50µM	x
SMILES	Sfp inh	BAZ2B block	JMJD2A Tudor inh	HP1b binding inh	G9a block	L3MBTL1 inh
CC1=C(C(=O)Nc2ccccc2)C(c2ccncc2)C(C#N)=C(SCC(=O)Nc2ccccc2)N1 (stereo not drawn)	n	n	n	n	28.2µM	x
CCc1ccc(-n2c(=O)c3c4c(sc3n(CC(=O)c3ccc(F)cc3)c2=O)CCC4)cc1	x	n	n	n	n	x
COc1ccc(N2CCN(C(=O)c3ccc(C)cc3)CC2)c([N+](=O)[O-])c1	n	u	u	n	u	n
Cc1cccc(S(=O)(=O)NNC(=O)c2sc(C)nc2C)c1	n	n	10µM	n	u	n
C=CCOc1cccc(C2C(C(=O)c3ccco3)=C(O)C(=O)N2Cc2ccco2)c1 (stereo not drawn)	u	n	n	n	45µM	x
COc1cc(/C=C/c2nc3cc(Cl)ccc3c(=O)n2-c2ccc(C)cc2C)cc(OC)c1OC	x	n	n	n	n	x
CCOC(=O)c1ccc(NC(=O)CC(C)n2nc(C)cc2C)cc1 (stereo not drawn)	x	n	n	n	n	x
O=C(CCO)c1ccc(O)cc1	n	13µM	20µM	u	u	3.5µM
COC(=O)c1sc(N2C(=O)C(O)=C(C(=O)c3ccc(C)o3)C2c2ccc(F)cc2)nc1C (stereo not drawn)	u	n	n	n	13µM	n
O=C(NCc1cccs1)Nc1cccs1	17.8µM	n	n	n	n[2.33 µM]	n
Cc1cc(O)c(Oc2cc(C)cc(O)c2O)c(O)c1	5µM	u	40µM	u	0.89µM	n
CSC1=C(C#N)C(c2ccncc2)C(C(=O)Nc2ccccc2)=C(C)N1 (stereo not drawn)	n	n	n	n	25.1µM	n
Cc1ccccc1-c1nccc(NCc2cccs2)n1	89µM	x	x	x	n[0.501 µM]	x
c1ccc(-c2noc(CN3CCN(c4ccccc4)CC3)n2)cc1	n	n	n	n	n	x
C=CCn1c(CCn2c3ccccc3c3ccccc32)n[nH]c1=S	n	n	n	n	u	n
NC1=NC(=Nc2ccc(S(=O)(=O)N3CCOCC3)cc2)c2ccccc21	n	n	n	n	n	x
CCCCOc1cccc(C2C(C(=O)c3cccs3)=C(O)C(=O)N2Cc2cccnc2)c1 (stereo not drawn)	n	n	n	n	u	n
O=C(Nc1cccc(Cl)c1Cl)c1ccc2c(c1)N(Cc1cccc(Cl)c1)C(=O)c1ccccc1S2(=O)=O	x	n	n	n	n	x
CCCNC(=O)C1CCN(S(=O)(=O)c2ccc3nc4c(c(C(=O)O)c3c2)CCCCC4)CC1	n	n	n	n	n	n
O=C(NC(=S)Nc1ccc(CN2CCOCC2)cc1)c1ccc([N+](=O)[O-])cc1Cl	n	u	n	n	50.1µM	n
CCOC(=O)c1ccc(NS(=O)(=O)c2cn(C)c(C)n2)cc1	x	n	n	n	n	x
CC(C)Sc1ncc(Cl)c(C(=O)Nc2ccc(S(=O)(=O)N3CCCCC3C)cc2)n1 (stereo not drawn)	x	n	n	n	n	x
CCn1cc(S(=O)(=O)c2ccc(C)cc2C)c(=O)c2cc(F)c(N3CCCC3)cc21	x	n	n	n	n	x
C#CCOCCOCCOCCNc1nc(N2CCN(C(=O)[C@H]([C@@H](C)CC)n3cc([C@@H](N)CC(C)C)nn3)CC2)nc(N2CCN(C(=O)[C@H](Cc3cc4ccccc4[nH]3)n3cc([C@@H](N)Cc4ccc(O)cc4)nn3)CC2)n1	u	50.1µM	56.2µM	n	n[12.7 µM]	n
CC(C)OC(=O)C(C#N)c1nc2ccccc2nc1N1CCCC1 (stereo not drawn)	n	n	n	n	11µM	n[11.4 µM]
NC(=S)N/N=C1\c2ccccc2-c2c(C(=O)O)cccc21	79µM	n	n	n	28µM	n
O=C(/C=C/c1ccccc1)Oc1cccc(C(=S)N2CCOCC2)c1	n	n	n	n	40µM	x
O=C(NCCO)c1cccc2c1C(=O)c1ccccc1-2	n	n	n	n	u	n
